A selection: hits, their analogues and other compounds. The true share with any hit is near 8.7%.
BAZ2B block: blocks human BAZ2B | Q9UIF8 | AlphaScreen BAZ2B-H3K14Ac peptide displacement | Potency, µM (doses to about 114 µM), without a hit: at the highest dose activity change, negative = inhibition, usual class: inhibitors | 360,000 compounds, 4.4% hits | AID 504333; also: % is scaled to controls: 0 for no effect and ±100 for the full control effect; nearly all actives have a fitted effect of over 60% in size
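AlphaScreen luminescence quantifies BAZ2B engagement of H3K14Ac peptide; the protein and biotinylated peptide are both at 50 nM final, buffer PBS pH 7.4 with 0.01% Tween-20, all steps at room temperature.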
Sfp PPTase inh: blocks B. subtilis Sfp PPTase activity; 310,000 compounds, 3.5% hits; Q9F4F7; Potency, µM, without a hit: largest response in the series, negative = inhibition, most hits filed as inhibitors; Biochemical Sfp PPTase activity, qHTS;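 also: the enzyme is Sfp with the accession as filed and its product quenches rhodamine fluorescence; 0% = enzyme reaction without inhibitor and -100% = no enzyme wells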
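Buffer: 50 mM Hepes-Na pH 7.6, 10 mM MgCl2, 0.01% Nonidet P-40, 0.01% BSA. Enzyme 15 nM, pre-exposed to compound 15 min; substrates then added and fluorescence change tracked over 30 min.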
G9a block: blocks human histone lysine methyltransferase G9a | Q96KQ7 | G9a H3K9 monomethylation, AlphaScreen, 2 h | Potency, µM (top dose mostly 102 µM), without a hit: at the highest dose activity, negative = inhibition, usual class: inhibitors | 350,000 compounds, 8.8% hits | AID 504332; also: % is scaled to controls: 0 for no effect and ±100 for the full control effect; nearly all actives have a fitted effect of over 75% in size
Target sequence (Q96KQ7 913-1193 limits assumed): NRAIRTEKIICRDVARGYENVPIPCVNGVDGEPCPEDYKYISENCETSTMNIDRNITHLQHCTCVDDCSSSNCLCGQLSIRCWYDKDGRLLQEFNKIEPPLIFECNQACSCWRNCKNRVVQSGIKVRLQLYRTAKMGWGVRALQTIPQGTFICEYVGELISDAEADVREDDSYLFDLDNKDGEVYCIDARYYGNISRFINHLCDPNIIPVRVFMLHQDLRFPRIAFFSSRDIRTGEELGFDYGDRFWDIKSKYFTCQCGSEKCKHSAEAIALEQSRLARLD
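Enzyme 20 nM + cpd, 15 min RT; add b-H3K9 pep 500 nM / SAM 20 uM; 2 h RT; anti-H3K9me1 Ab 0.5 ug/mL + SA donor / anti-rabbit acceptor beads 20 ug/mL each, 10 min; AlphaScreen read.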
HP1b chromo inh: inhibitors of HP1-beta chromodomain binding to methylated histone tails; 390,000 compounds, 0.56% hits; Potency, µM (top dose mostly 114 µM), inactives show at the top dose activity change, negative = inhibition, usual class: inhibitors; P83916; AID 540317; AlphaScreen HP1-beta / biotin-H3K9me3 peptide binding; also: nearly all actives have a fitted effect of over 70% in size
Target sequence (P83916 whole entry, looked up): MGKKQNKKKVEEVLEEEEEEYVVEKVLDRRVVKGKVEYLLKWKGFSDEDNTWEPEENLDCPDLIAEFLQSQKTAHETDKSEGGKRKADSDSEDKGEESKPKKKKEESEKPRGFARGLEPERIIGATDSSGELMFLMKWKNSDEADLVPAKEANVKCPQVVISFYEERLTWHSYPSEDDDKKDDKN
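HP1-beta protein (50 nM final) preincubated 30 min at room temperature with biotinylated H3(1-18)K9me3 peptide (50 nM) in PBS pH 7.4, 0.01% Tween-20, then compound added for 30 min. AlphaScreen streptavidin donor/nickel chelate acceptor beads (10 ug/mL final), 30 min dark, luminescence read.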
JMJD2A Tudor: inhibitors of human JMJD2A Tudor domain. O75164. AlphaScreen JMJD2A-Tudor / H3K4me3 peptide binding. Potency, µM (titrated, usually from 114 µM), for inactives: at the highest dose activity change, negative = inhibition, hits mostly inhibitors. 390,000 compounds, 4.4% hits; also: % is scaled to controls: 0 for no effect and ±100 for the full control effect; nearly all actives have a fitted effect of over 50% in size
ALOX12 inh: ALOX12 (human) lipoxygenase inhibition | P18054 | Potency, µM (doses to about 108 µM), for inactives: at the highest dose activity change, negative = inhibition, usual class: inhibitors | purified 12hLO, xylenol orange hydroperoxide absorbance | 580,000 compounds, 1.1% hits; also: % is scaled to controls: 0 for no effect and ±100 for the full control effect
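Hydroperoxide product was detected by ferrous iron/xylenol orange as the 573 to 405 nm absorbance ratio. Arachidonic acid at 40 uM (final) was turned over for 30 min at room temperature by 150 nM human 12hLO, pH 7.0 Hepes buffer, after 15 min compound preincubation.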
Starred values were filed as active, the others as inactive; ? = inconclusive; . = not tested or not shown; ! = not confirmed by another sample; [ ] = another dose, or the depositor's remark. Calls follow the shape of the dose curve; as a rule, active = well fitted curve in the direction sought with a large enough effect; inconclusive = small, poorly fitted or top-dose-only effect, or another doubt; inactive = no such curve, though single readings can be large; an effect the other way counts as inactive or inconclusive. Potency is read from the fitted curve at half-maximal effect.

SMILES	BAZ2B block	Sfp PPTase inh	G9a block	HP1b chromo inh	JMJD2A Tudor	ALOX12 inh
Cc1[nH]n(C(N)=S)c(=O)c1N=Nc1ccccc1C(F)(F)F	-36%	?	?	10%	?	0%
CC(CCc1ccco1)NC(=O)c1cc2c(-c3ccccc3F)nn(C)c2s1 (centres undefined)	-2%	45µM*	89µM*	8%	-21%	-28%
S=c1[nH]nc(C2CCCCC2)n1/N=C/c1ccncc1	-15%	40µM*	?	-15%	5µM*	-3%
CCCOc1ccc(N2C(=O)CC(NCCNc3ccc([N+](=O)[O-])cn3)C2=O)cc1 (centres undefined)	-26%	-7%	13µM*	33%	-18%	-10%
CC(C)(C)NC(=O)CSc1nnc(-c2ccco2)n1Cc1ccco1	1%	9%	-5%[12.7 µM]	20%	-17%	-11%
Cc1ccc2c(C(=O)O)cc(-c3ccccc3)nc2c1C	.	.	.	.	.	-14%
COc1ccc(CCN2CCCC(CN(C)Cc3cnc[nH]3)C2)cc1 (centres undefined)	.	.	.	.	.	71%
Nc1nc(-c2ccccc2)c(-c2ccc([N+](=O)[O-])cc2)s1	-18%	10%	-40%	16%	-15%	?
Cc1cnccc1N1CCCN(C(=O)c2cccc(C3CCCNC3)c2)CC1 (centres undefined)	.	.	.	.	.	-1%
Cn1nc(C(=O)N2CCC(Oc3ccc(-c4noc(C5CC5)n4)cc3)C2)c2ccccc21 (centres undefined)	.	.	.	.	.	6%
Cc1cccc(-c2cc(Nc3ccc(SC#N)cc3)nc(C)n2)c1	.	.	.	.	.	-30%
Cc1nc(NCC(C)C)sc1C(=O)NCc1ccncc1	.	.	.	.	.	0%
Cc1ccccc1-c1nn2c(-c3ccccc3)nnc2s1	24%	56µM*	16%[12.7 µM]	33%	2%	0%
CN1CCN(Cc2ccc(Sc3ccc(Cl)cc3)c([N+](=O)[O-])c2)CC1	32µM*	?	-44%	-29%	?	?
CCCn1nnc(NC(=S)NC(=O)/C=C/c2ccc(Cl)cc2)n1	-14%	?	-2%	-2%	-18%	?
Cc1[nH]n(-c2ccccc2)c(=O)c1/C=N/N(c1ccccc1)c1ccccc1	?	11%	16%[0.501 µM]	?	40µM*	-2%
COc1cc(C(=S)N2CCCC2)cc(OC)c1OS(=O)(=O)c1ccc(NC(C)=O)cc1	-28%	35µM*	32µM*	?	?	?
CS(=O)(=O)c1ccc2c(c1)sc1nc(=O)c(/C=C3/C=CC(=O)C(O)=C3)c(N)n12	14µM*	32µM*	5µM*	16µM*	7.1µM*	0%
CCOC(=O)c1cccc(Nc2nc(C(=O)OCC)nc3ccccc23)c1	3%	.	8%[59 µM]	36%	-15%	-7%
Cc1ccc(NC(=S)NC(=O)C2CC2)cc1Cl	-3%	8%	?	57%	1%	?
O=C(Nc1cccc(Cl)c1)c1c(NC(=O)C(F)(F)F)sc2c1CCCC2	50µM*	.	4µM*	?	79µM*	?
Cc1ccc(NC(=O)CN(C)Cc2cccs2)cc1Cl	39%	20%	6%	55%	28%	-25%
O=C(NC(=S)NCCCN1CCOCC1)c1ccco1	-18%	-17%	40µM*	24%	-8%	-2%
Cc1ccccc1C(=O)N1CCC(N(Cc2csc(-c3cccs3)n2)S(C)(=O)=O)CC1	.	.	.	.	.	1%
Cn1c(=O)n([C@H]2CCCN(C(=O)Nc3ccc(F)cc3F)C2)c2ncccc21	.	.	.	.	.	36%
SMILES	BAZ2B block	Sfp PPTase inh	G9a block	HP1b chromo inh	JMJD2A Tudor	ALOX12 inh
O=c1cc(O)nc(-c2ccc(Cl)cc2)s1	-36%	18µM*	28µM*	-12%	-18%	45µM*
CCC1C/C(=C\c2cc(OC)c(OC)cc2OC)C(=O)/C(=C/c2cc(OC)c(OC)cc2OC)C1 (centres undefined)	10µM*	56µM*	25µM*	?	18µM*	.
COc1ccc(C2c3[nH]c4ccccc4c3C[C@H]3C(=O)N(C4CCN(Cc5ccccc5)CC4)CC(=O)N23)c(OC)c1 (some centres undefined)	-37%	16%	?	-16%	22µM*	9%
CC(=O)N1CCN(Cc2nc3cc(NC(=O)c4cccs4)ccc3n2C)CC1	8%	10%	59%	24%	4%	-5%
NC(=O)c1cccnc1Oc1cccc(Cl)c1	16%	-7%	1%[12.7 µM]	?	20µM*	0%
COc1cc2c(=O)n(CCCN3CCOCC3)c(=S)[nH]c2c(OC)c1OC	-3%	-17%	13µM*	-10%	32µM*	?
COc1ccc(C(=S)N2CCOCC2)cc1OC(=O)c1cccc([N+](=O)[O-])c1	-3%	20%	-2%	-4%	?	-17%
Cc1ccc(OCC(=O)NNC(=S)NC(=O)COc2ccccc2)cc1	.	.	.	.	.	11µM*
Cc1cc(C(F)(F)F)n(-c2nc(C(=O)NN)cs2)n1	-12%	1%	-8%	23%	-4%	14%
CCCNc1cc(N2CCC(CCC(=O)O)CC2)ncn1	.	.	.	.	.	9%
O=C(c1ccccc1Cl)N1CCCC(c2nc3ccccc3o2)C1 (centres undefined)	.	.	.	.	.	-15%
Cc1ccc(-n2nc3c(c2NC(=O)c2ccco2)CS(=O)C3)c(C)c1 (centres undefined)	9%	.	14µM*	23%	-15%	?
NC[C@H]1O[C@@H](CO)[C@@H](O)[C@H]1N1CCN(c2ncccn2)CC1	.	.	.	.	.	20µM*
CCn1c(N2CCN(CC(=O)c3c[nH]c4ccccc34)CC2)nc2c1c(=O)[nH]c(=O)n2C	18%	-10%	40µM*	38%	-9%	?
COc1ccc(C(=O)N(Cc2ccco2)Cc2cccs2)c(O)c1	-11%	?	?	27%	-32%	0%
COc1ccc(N=Nc2c(C)[nH][nH]c2=O)cc1	56µM*	-13%	?	-30%	-34%	?
Cc1nn(Cc2ccc(F)cc2)c(C)c1NC(=O)c1cc2ncc(Br)cn2n1	?	9%	?	-8%	?	-8%
Cc1cc(C)c2nc(C(F)(F)F)c(C#N)c(N)c2c1	10%	5%	16%	26%	-5%	0%
COc1ccc(OC)c(/C=C2\SC(=S)N(C(C(=O)O)c3ccccc3)C2=O)c1 (centres undefined)	-33%	56µM*	.	6%	-28%	?
O=C(c1ccc2c(c1)CCCC2)N1CCN(c2nc3c(F)cccc3s2)CC1	-18%	.	-16%[59 µM]	-13%	-12%	-30%
CCc1nc(N(CC)CC)c2oc3ccccc3c2n1	.	-4%	2%[59 µM]	87%	9%	?
CC(NCC1COc2ccccc2O1)C(=O)NCc1ccccc1 (centres undefined)	35µM*	?	45µM*	16µM*	1.3µM*	-29%
Cc1cc(F)ccc1NC(=O)c1nn(CC(C)C)c(=O)c2ccccc12	.	.	.	.	.	-11%
OCC[C@@H]1C[C@H](O)[C@@H](O)[C@@]2(CCc3ccccc3CO2)O1	-6%	-10%	45µM*	28%	-10%	0%
S=C(N/N=C1/CCCCc2ccccc21)NC1CCCCC1	.	.	.	.	.	45µM*
O=C(Nc1nnc(S(=O)(=O)N2CCCC2)s1)c1ccccc1Br	7.1µM*!	9%	?	52%	?	-4%
